This is a sample that favours compounds with a hit; in the whole collection about 0.44% have one here.
Rango dissoc inh – qHTS Assay for Inhibitors of RanGTP induced Rango (Ran-regulated importin-beta cargo) - Importin beta complex dissociation. Biochemical FRET Rango-importin beta, RanGTP-induced dissociation. Potency, µM (titrated, usually from 46.1 µM), without a hit: at the top dose activity change, negative = inhibition. 340,000 tested, 0.071% active. AID 540253, 2011; calls by dose curve; also: % of control where 0% means no effect; nearly all actives have a fitted effect of over 45% in size
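Rango (0.1 uM)–importin beta (0.25 uM) complex; RanGTP-RCC1 trigger; 45 min RT; CFP/YFP FRET read.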
Lamin A splicing – qHTS Assay for Modulators of Lamin A Splicing | HeLa LMNA splicing GFP/RFP minigene ratio, 48 h | Potency, µM (titrated, usually from 46.1 µM), without a hit: top-dose ratio change, negative = inhibition, usual class: inhibitors | 200,000 tested, 0.01% active | AID 1487, 2009; active = well fitted inhibition curve with a large enough effect in the signal ratio, with a control signal flat, not every such curve was filed as active; inconclusive = small, poorly fitted or top-dose-only effect, or effect the other way, or a change in a side signal; the % refers to the signal ratio; also: % is scaled to controls: 0 for no effect and ±100 for the full control effect
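Read-out is the ratio of GFP to DsRed2 object intensity, acquired by 488 nm laser-scanning cytometry on HeLa lamin A-EGFP minigene reporter cells. Compound incubation 48 hrs at 37 °C in Opti-MEM with 2% FBS; DMSO 0.5% final.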
Rango complex inh – qHTS Assay for Inhibitors of Rango (Ran-regulated importin-beta cargo) - Importin beta complex formation; AID 540263, 2011; 340,000 tested, 0.031% active; Rango CFP/YFP FRET sensor + importin beta, 45 min; Potency, µM (doses to about 92.2 µM), for the others: top-dose inhibition of complex formation; Importin subunit beta-1 (Homo sapiens), Q14974; calls by dose curve;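 also: 0% = DMSO wells and 100% = buffer wells lacking importin beta; nearly all actives have a fitted effect of over 15% in size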
Target sequence (Q14974 whole entry, looked up): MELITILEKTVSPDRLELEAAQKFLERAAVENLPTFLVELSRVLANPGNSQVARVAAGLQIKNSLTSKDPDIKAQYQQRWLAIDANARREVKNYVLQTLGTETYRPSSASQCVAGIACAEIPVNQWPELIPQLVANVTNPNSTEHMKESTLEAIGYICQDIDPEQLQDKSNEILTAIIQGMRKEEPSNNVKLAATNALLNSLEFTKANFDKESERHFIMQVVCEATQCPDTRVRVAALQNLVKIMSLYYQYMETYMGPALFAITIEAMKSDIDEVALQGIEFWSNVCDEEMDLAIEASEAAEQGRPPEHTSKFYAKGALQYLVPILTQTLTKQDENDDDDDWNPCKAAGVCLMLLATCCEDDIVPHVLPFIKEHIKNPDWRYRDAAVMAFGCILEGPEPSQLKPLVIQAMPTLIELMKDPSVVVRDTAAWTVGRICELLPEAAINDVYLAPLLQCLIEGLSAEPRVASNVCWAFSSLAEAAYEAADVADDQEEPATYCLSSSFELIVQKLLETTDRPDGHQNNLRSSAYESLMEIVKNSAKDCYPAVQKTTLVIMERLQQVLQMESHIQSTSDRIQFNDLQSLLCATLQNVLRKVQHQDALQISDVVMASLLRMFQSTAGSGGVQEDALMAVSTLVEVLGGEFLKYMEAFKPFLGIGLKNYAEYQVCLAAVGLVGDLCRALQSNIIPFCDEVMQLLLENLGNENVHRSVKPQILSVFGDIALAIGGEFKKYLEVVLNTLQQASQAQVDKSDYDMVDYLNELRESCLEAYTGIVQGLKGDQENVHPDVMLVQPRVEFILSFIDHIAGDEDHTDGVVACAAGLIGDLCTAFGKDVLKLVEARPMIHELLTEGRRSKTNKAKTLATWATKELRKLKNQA
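FRET biosensor Rango (snurportin 1 IBB between N-terminal EYFP and C-terminal Cerulean), 50 nM in PBS/1 mM DTT/0.02% Tween-20/0.1% BSA, preincubated 5 min RT with compound; 0.125 microM importin beta added, 45 min RT, CFP/YFP FRET ratio read.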
Tb PFK inh-1 – qHTS Assay to Find Inhibitors of T. brucei phosphofructokinase; ATP-dependent 6-phosphofructokinase (Trypanosoma brucei brucei), O15648; T. brucei PFK, ADP-Glo luminescence; Potency, µM (doses to about 57.5 µM), without a hit: at the top dose activity, negative = inhibition, hits mostly inhibitors; AID 485367, 2010; 330,000 tested, 0.17% active;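 also: 0% = uninhibited 1x PFK enzyme wells and -100% = no-enzyme wells; nearly all actives have a fitted effect of over 60% in size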
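In TEA buffer at pH 8.0 with 5 mM MgCl2, enzyme (1.25 nM) converted F6P (0.5 mM) and ATP (0.1 mM) for 45 min at room temperature. ADP product was read by luciferase luminescence.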
KinaseGlo FLuc – Counterscreen for Luciferase (Kinase-Glo TM) Inhibition. Luciferin 4-monooxygenase (Photuris pensylvanica), Q27757. Kinase-Glo luciferase, ATP luminescence, 8 min. Potency, µM (top dose mostly 38.3 µM), inactives show at the top dose activity change, negative = inhibition, most hits filed as inhibitors. 200,000 tested, 0.28% active; also: % is scaled to controls: 0 for no effect and ±100 for the full control effect; nearly all actives have a fitted effect of over 60% in size
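Compound is pinned into ATP-containing buffer (10 uM ATP, imidazole pH 7.2, 7 mM MgCl2). Kinase-Glo luciferase reagent is then added. Light output is recorded following an 8-min room-temperature incubation.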
Chronic BCR inh – qHTS Assay to Find Inhibitors of Chronic Active B-Cell Receptor Signaling; ABC-DLBCL IkBa-CBG/CBR reporter, luminescence ratio, 4 h; Potency, µM (doses to about 46.1 µM), inactives show top-dose activity change, negative = inhibition, usual class: inhibitors; 340,000 tested, 0.05% active; active = well fitted inhibition curve with a large enough effect in the signal ratio, with a control signal flat, not every such curve was filed as active; inconclusive = small, poorly fitted or top-dose-only effect, or effect the other way, or a change in a side signal; the % refers to the signal ratio;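 also: plate controls were basal doxycycline-induced cells for no effect and cells given 10 µM MG132 for full effect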
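TMD8 human ABC-DLBCL cells with doxycycline-inducible IκBα–green luciferase fusion and unfused red luciferase, in 0.5% FBS medium; compounds up to 46 uM, 4 h at 37C. Green/red luminescence ratio, filter-overlap corrected, fitted to concentration-response curves.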
Tb PFK KinaseGlo – Tb PFK orthogonal confirmatory assay using ATP depletion (Kinase-Glo Plus) as an alternative measure of Tb PFK activity: Hit Validation | 1,100 tested, 47% active | Tb PFK enzyme, ATP depletion, Kinase-Glo Plus luminescence | Potency, µM (doses to about 57.5 µM), inactives show at the highest dose inhibition | shares compounds with Tb PFK inh-1; calls by dose curve; also: nearly all actives have a fitted effect of over 60% in size
Tb PFK inh-2 – Inhibitors of T. brucei phosphofructokinase: Hit Validation | purified T. brucei PFK, ADP-Glo luminescence, 45 min | 1,100 tested, 41% active | AID 504637, 2011 | shares compounds with Tb PFK inh-1 | Potency, µM (top dose mostly 57.5 µM), without a hit: at the top dose activity change, negative = inhibition, most hits filed as inhibitors;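 also: plate controls were full PFK enzyme control for no effect and no enzyme control for full effect; nearly all actives have a fitted effect of over 60% in size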
Numbers without * were called inactive; ? = inconclusive; · = no result given; [ ] = dose if it differs, or a comment. Unless noted, calls follow the shape of the dose curve; as a rule, active = well fitted curve in the direction sought with a large enough effect; inconclusive = small, poorly fitted or top-dose-only effect, or another doubt; inactive = no such curve, though single readings can be large; an effect the other way counts as inactive or inconclusive. Potency is read from the fitted curve at half-maximal effect.

SMILES	Rango dissoc inh	Lamin A splicing	Rango complex inh	Tb PFK inh-1	KinaseGlo FLuc	Chronic BCR inh	Tb PFK KinaseGlo	Tb PFK inh-2
Cc1c(N=Cc2ccc(O)c(Br)c2)cccc1[N+](=O)[O-]	-4.7%	3.7%	4.9%	26.9µM*	15.9%	1.2%	?	?
Cc1ccc(C(=O)NNC(=O)CNc2cccc(Cl)c2)cc1	5.4%	15.9%[46 µM]	3.2%	19µM*	0.5%	-0.3%	12µM*	23.9µM*
Cc1ccc2c(c1)N(CCC(=O)N1CCC3(CC1)OCCO3)C(=O)C(C)O2 (centres undefined)	-16.2%	8.3%	-0.4%	-6.8%	-4.3%	1.4%	·	·
C=CCNC(=S)NNC(=O)c1cccn(Cc2ccc(Cl)c(Cl)c2)c1=O	-3.7%	7.1%	3.4%	8.49µM*	-0.8%	?	8.49µM*	10.7µM*
CNC(=O)c1cccn(Cc2cccc(C(F)(F)F)c2)c1=O	-2.8%	·	2.7%	-10.0%	-2.0%	?	·	·
Cc1ccc(-n2c(N)c(C(=O)N3CCN(C)CC3)sc2=S)cc1	0.7%	-2.2%	-0.3%	13.5µM*	1.3%	5.7%	3.79µM*	9.53µM*
Nc1ccccc1-[n+]1c(-c2ccccc2)cc(-c2ccccc2)cc1-c1ccccc1	4.7%	·	5.4%	0.0%	·	1.0%	·	·
CCc1ccc(C2=NN(CCC(=O)N3CCC4(CC3)OCCO4)C(=O)CC2)cc1	5.4%	·	-0.2%	2.1%	-1.4%	-1.3%	·	·
Cc1nc2c(C(=O)N3CCC4(CC3)OCCO4)cnn2c(C)c1Cc1cccc(Cl)c1	-1.0%	?	-0.6%	-3.8%	11.6%	4.7%	·	·
COc1ccccc1CC(=O)Nc1ccc2c(c1)C(=O)NC2=O	-16.2%	·	0.5%	?	-0.4%	?	?	?
NNC(N)=O	-13.2%	?	-2.9%	0.2%	-1.9%	3.2%	·	·
Nc1ccc2nc(-c3cccc(-c4nc5ccc(N)cc5[nH]4)c3)[nH]c2c1	3.6%	·	7.0%	?	·	?	5.2%	1.3%
Cc1cccc(C(=O)Nc2ccc3c(c2)C(=O)NC3=O)c1	16.3%	·	1.8%	?	·	?	?	30.1µM*
CNC(=S)NNC(=O)c1cccn(Cc2ccc(Cl)c(Cl)c2)c1=O	-3.7%	2.9%	-3.6%	8.49µM*	-7.2%	?	2.69µM*	8.49µM*
O=C(Nc1cccc(Cl)c1)c1cnc[nH]1	-1.6%	·	-0.9%	-22.5%	·	?	·	·
O=C(CSc1ccc(F)cc1)Nc1ccc2c(c1)C(=O)NC2=O	-20.4%	·	-0.9%	?	·	4.6%	?	?
Cc1cc(C)c2oc(C(=O)Nc3ccc(S(=O)(=O)Nc4nccs4)cc3)cc(=O)c2c1	-17.5%	·	-5.2%	?	·	1.3%	-29.5%	?
CCOC(=O)c1ccc(-n2c(N)c(C(=O)NCC3CCCO3)sc2=S)cc1 (centres undefined)	-7.7%	?	-6.5%	3.1%	-0.5%	4.5%	·	·
C=C1C[C@@H]2[C@H](CC[C@]3(C)C(=O)CC[C@@H]23)[C@@]2(C)C=CC(=O)C=C12	·	17.9%[46 µM]	·	-0.5%	·	?	·	·
O=C(Nc1ccc(F)cc1)N1CC2CC(C1)c1cccc(=O)n1C2 (centres undefined)	-7.9%	8.5%	-1.3%	-3.5%	1.3%	0.1%	·	·
O=C(CN1CC(c2ccccc2)CC1=O)Nc1ccc(F)cc1 (centres undefined)	-0.7%	-1.7%	0.2%	2.9%	3.1%	0.0%	·	·
CCN(CC)CCCN=Cc1c(O)n(Cc2ccc(F)cc2)c(=O)[nH]c1=O	-3.3%	?	-0.8%	0.9%	-1.7%	?	·	·
Cc1ccc(N)cc1N	-5.3%	·	-0.8%	-6.2%	·	-0.1%	·	·
CC1=NOC(=O)/C1=C\c1ccc(-c2cccc(Cl)c2)o1	?	91.2%	?	21.3µM*	-4.7%	9.6%	6.01µM*	10.7µM*
Oc1ccc(-c2cn3c(n2)SCC3)cc1O	1.5%	3.8%	?	?	-6.0%	-7.0%	2.39µM*	4.78µM*
SMILES	Rango dissoc inh	Lamin A splicing	Rango complex inh	Tb PFK inh-1	KinaseGlo FLuc	Chronic BCR inh	Tb PFK KinaseGlo	Tb PFK inh-2
NC(CO)Cc1ccccc1 (centres undefined)	·	·	·	·	-7.9%	·	·	·
CC(Cc1ccccc1Sc1ccccc1)N(C)C (centres undefined)	10.7%	11.9%	0.0%	-0.1%	-3.6%	-1.6%	·	·
CCC(C)N1C(=O)/C(=C\c2cnc(N(C)C)nc2)C(=O)NC1=S (centres undefined)	12.9%	-0.4%[46 µM]	-3.6%	11.2%	0.2%	13.7%	·	·
CCN1CCN(C(=S)c2ccc(OC)cc2)CC1	5.8%	-2.7%[46 µM]	1.5%	?	-0.1%	-12.4%	26.9µM*	33.8µM*
CC(=O)C1(c2ccccc2)CCN(C(=O)C2CCC(=O)N(CCc3cccc(F)c3)C2)CC1 (centres undefined)	26.3%	·	-1.0%	0.1%	·	7.9%	·	·
CCN1CCN(C(=S)c2ccc(Cl)cc2)CC1	-12.8%	29.7%	2.1%	10.7µM*	-0.6%	20.3%	7.57µM*	23.9µM*
COc1ccc(N2CCN(Cc3nc(-c4ccccc4)no3)CC2)cc1	0.6%	12.0%[46 µM]	2.9%	23.9µM*	-1.0%	13.3%	4.2%	3.0%
Nc1ccc2ccccc2c1	0.4%	·	-2.0%	·	·	·	·	·
